# Measured values taken from the supplement of paper PMC10849652.
# About 7,900 targets were measured; listed, in parts, are those with a hit and a random draw of the rest. About 0.6% of all pairs of compound and target were hits.
# Compound: C1=CC=C(C=C1)[C@H](COC2=CC3=C(C=C2)NC(=O)N3)NC(=O)C4=CC=CN(C4=O)CC5=CC(=C(C=C5)F)F
# Experiment: log2 fold change, soluble protein after heating vs DMSO (PISA); higher = thermal stabilisation; K562 cells, 10 uM, 30 min; active = over 0.2 and 3.5 SD of the protein, either way, in both replicates (recomputed)
# Outline: (§1)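 Thermal stability values are relative to control samples and come from duplicates. They are expressed as log2 fold changes. For measurement, K562 cells (2×10^6 cells/mL) received 10 μM compound for 30 min, and aliquots were heated for 3 min over 48°C-58°C, pooled, and extracted at 4°C in PBS with 0.5% NP-40. Soluble protein, the supernatant after 21,000xg for 90 min, was quantified by TMTpro 16plex LC-MS/MS with equalised channel sums.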
# Chain of UniProt Q9NZ09 (Q9NZ09 whole entry, looked up): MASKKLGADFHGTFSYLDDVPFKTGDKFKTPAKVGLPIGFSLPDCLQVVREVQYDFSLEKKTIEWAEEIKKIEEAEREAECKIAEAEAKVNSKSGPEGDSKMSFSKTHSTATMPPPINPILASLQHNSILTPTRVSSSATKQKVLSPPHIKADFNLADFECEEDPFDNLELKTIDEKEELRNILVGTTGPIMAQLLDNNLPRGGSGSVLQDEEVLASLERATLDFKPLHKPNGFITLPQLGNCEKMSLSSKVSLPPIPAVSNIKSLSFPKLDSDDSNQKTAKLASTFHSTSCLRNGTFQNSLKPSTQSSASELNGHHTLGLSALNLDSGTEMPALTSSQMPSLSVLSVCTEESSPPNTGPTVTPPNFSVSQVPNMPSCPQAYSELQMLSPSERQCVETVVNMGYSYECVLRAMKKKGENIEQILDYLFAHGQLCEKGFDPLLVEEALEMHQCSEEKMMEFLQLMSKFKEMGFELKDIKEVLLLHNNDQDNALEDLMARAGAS
# Chain of UniProt Q96JG6 (Q96JG6 whole entry, looked up): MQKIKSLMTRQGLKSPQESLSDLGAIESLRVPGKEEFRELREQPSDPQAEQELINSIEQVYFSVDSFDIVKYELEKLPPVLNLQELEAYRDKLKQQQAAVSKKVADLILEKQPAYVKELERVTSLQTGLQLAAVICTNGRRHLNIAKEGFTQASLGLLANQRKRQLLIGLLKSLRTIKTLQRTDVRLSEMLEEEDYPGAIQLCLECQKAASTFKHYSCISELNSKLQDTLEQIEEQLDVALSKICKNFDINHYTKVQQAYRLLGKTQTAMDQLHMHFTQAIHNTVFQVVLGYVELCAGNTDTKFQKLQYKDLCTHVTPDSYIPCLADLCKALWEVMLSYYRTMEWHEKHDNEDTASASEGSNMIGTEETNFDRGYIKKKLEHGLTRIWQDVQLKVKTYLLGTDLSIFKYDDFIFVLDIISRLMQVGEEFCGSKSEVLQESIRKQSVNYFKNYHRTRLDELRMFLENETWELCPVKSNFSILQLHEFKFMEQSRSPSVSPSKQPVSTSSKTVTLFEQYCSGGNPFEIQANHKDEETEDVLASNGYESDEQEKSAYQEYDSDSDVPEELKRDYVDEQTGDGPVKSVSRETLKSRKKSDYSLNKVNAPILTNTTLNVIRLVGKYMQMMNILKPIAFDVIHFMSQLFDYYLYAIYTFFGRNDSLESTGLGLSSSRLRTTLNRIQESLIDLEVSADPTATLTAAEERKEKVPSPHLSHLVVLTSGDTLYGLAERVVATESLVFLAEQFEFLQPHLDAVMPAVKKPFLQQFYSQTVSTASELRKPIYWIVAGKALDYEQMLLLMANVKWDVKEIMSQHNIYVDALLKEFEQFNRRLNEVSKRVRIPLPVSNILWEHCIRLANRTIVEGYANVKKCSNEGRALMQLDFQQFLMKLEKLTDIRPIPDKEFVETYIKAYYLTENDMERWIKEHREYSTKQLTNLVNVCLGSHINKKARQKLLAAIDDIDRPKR
# Chain of UniProt Q8IY95 (Q8IY95 whole entry, looked up): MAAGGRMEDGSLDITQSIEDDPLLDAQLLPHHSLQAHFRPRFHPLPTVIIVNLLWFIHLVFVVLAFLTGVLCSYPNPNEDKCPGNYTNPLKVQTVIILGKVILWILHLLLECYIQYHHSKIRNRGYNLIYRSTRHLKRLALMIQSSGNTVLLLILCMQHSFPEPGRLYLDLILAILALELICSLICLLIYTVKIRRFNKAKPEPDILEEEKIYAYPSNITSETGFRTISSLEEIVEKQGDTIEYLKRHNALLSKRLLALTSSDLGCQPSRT
# Chain of UniProt Q96AJ9 (Q96AJ9 whole entry, looked up): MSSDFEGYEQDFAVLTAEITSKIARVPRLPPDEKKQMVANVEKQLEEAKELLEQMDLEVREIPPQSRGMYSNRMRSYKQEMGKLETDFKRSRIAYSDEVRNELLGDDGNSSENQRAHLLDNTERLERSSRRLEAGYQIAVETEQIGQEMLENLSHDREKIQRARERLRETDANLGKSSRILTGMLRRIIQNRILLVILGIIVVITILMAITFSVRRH
# Chain of UniProt Q12888 (Q12888 whole entry, looked up): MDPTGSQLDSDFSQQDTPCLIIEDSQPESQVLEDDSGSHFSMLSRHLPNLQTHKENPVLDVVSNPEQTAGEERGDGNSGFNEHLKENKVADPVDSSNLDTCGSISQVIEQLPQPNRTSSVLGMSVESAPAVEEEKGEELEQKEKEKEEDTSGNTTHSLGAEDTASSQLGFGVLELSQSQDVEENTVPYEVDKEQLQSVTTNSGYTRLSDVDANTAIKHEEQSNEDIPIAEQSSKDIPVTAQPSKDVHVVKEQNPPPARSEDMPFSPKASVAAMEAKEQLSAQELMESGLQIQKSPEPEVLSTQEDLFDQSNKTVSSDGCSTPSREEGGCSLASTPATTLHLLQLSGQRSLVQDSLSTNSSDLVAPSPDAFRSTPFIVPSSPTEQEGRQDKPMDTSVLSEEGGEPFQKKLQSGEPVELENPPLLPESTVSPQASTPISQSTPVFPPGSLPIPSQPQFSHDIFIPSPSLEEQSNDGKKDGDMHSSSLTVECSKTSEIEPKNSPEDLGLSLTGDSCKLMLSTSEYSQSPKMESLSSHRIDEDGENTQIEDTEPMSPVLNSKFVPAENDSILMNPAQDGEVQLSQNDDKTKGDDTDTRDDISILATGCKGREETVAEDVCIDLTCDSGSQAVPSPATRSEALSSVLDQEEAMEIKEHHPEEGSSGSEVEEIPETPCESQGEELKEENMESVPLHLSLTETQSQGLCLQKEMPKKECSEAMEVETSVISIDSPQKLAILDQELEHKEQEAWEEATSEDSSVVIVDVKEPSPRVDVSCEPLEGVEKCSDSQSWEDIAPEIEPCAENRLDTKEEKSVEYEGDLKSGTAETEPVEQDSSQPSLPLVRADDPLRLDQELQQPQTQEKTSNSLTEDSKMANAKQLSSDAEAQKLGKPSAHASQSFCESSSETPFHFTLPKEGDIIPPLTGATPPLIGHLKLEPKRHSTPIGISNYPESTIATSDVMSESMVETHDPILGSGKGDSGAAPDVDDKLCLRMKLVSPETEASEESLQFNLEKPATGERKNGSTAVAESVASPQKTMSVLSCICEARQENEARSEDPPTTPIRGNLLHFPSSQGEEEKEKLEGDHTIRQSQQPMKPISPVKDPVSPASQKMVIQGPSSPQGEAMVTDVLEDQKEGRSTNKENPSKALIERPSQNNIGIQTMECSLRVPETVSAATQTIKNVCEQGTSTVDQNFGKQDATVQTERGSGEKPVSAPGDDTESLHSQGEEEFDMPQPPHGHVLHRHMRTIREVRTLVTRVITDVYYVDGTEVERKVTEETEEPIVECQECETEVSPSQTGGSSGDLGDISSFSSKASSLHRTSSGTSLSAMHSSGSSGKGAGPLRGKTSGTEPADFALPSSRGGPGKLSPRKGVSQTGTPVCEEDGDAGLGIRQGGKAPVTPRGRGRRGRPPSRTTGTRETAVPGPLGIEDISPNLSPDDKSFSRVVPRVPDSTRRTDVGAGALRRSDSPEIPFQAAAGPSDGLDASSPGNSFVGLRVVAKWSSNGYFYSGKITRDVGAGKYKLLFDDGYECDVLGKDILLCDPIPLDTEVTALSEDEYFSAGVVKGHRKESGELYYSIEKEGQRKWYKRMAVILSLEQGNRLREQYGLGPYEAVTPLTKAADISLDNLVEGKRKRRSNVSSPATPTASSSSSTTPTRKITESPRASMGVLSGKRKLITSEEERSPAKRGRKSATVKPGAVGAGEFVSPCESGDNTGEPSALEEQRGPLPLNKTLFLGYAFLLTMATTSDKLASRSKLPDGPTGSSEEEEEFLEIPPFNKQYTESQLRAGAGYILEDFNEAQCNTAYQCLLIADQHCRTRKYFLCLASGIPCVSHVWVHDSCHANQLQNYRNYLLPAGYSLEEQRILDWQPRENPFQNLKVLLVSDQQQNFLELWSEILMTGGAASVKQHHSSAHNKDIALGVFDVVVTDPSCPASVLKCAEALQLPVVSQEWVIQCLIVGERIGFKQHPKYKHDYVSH
# Chain of UniProt Q6PID6 (Q6PID6 whole entry, looked up): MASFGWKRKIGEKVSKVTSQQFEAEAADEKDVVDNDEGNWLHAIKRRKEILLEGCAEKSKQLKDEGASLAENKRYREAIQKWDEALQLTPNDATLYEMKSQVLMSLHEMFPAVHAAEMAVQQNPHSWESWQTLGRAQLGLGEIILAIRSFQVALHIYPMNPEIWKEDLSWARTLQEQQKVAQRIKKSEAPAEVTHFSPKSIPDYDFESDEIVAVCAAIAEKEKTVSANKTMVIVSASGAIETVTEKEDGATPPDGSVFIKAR
# Chain of UniProt Q99816 (Q99816 whole entry, looked up): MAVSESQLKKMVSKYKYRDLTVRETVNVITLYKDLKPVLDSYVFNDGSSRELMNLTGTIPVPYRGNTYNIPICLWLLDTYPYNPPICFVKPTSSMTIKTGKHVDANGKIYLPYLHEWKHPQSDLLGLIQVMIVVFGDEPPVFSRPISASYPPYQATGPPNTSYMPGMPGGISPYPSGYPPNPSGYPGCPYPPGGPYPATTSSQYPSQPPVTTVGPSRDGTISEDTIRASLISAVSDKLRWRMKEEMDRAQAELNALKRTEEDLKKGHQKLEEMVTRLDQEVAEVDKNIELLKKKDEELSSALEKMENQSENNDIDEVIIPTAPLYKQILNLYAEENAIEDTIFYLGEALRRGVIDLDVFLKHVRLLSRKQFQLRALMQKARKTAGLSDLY
# Chain of UniProt Q86SZ2 (Q86SZ2 whole entry, looked up): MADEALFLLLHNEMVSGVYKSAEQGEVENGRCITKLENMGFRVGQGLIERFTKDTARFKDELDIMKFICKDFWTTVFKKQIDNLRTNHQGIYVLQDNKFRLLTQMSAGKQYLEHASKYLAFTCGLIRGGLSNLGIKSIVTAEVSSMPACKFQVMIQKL
# Chain of UniProt Q629K1 (Q629K1 whole entry, looked up): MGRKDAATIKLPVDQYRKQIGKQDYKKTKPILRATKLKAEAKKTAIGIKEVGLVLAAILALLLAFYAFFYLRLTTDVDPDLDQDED
row,Target,log2 fold change
1,UBE3B (UniProt Q7Z3V4),-0.081 (inactive)
2,TRIQK (UniProt Q629K1),0.098 (inactive)
3,TRAPPC6B (UniProt Q86SZ2),-0.007 (inactive)
4,VPS50 (UniProt Q96JG6),-0.039 (inactive)
5,VPS18 (UniProt Q9P253),0.014 (inactive)
6,UPF3B (UniProt Q9BZI7),0.259 (inactive)
7,TTC33 (UniProt Q6PID6),-0.142 (inactive)
8,TSC2 (UniProt P49815),0.062 (inactive)
9,TXNRD1 isoform 7 (UniProt Q16881),0.046 (inactive)
10,VDAC1 (UniProt C9JI87),-0.132 (inactive)
11,TSG101 (UniProt Q99816),0 (inactive)
12,TTC38 (UniProt Q5R3I4),0.046 (inactive)
13,TMEM192 (UniProt Q8IY95),0.02 (inactive)
14,TRMT2A (UniProt Q8IZ69),-0.008 (inactive)
15,"WDR46, A0A0G2JJL1",0.129 (inactive)
16,TP53BP1 isoform 2 (UniProt Q12888),-0.025 (inactive)
17,UBAP1 isoform 4 (UniProt Q9NZ09),0.021 (inactive)
18,UBAP2L (UniProt F8W726),-0.05 (inactive)
19,TMEM179B (UniProt Q7Z7N9),-0.065 (inactive)
20,TTI1 (UniProt O43156),-0.034 (inactive)
21,TMEM268 isoform 3 (UniProt Q5VZI3),-0.008 (inactive)
22,U2AF1L5 (UniProt P0DN76),-0.008 (inactive)
23,TTC26,0.06 (inactive)
24,VTI1A (UniProt Q96AJ9),0.032 (inactive)
25,TOM1 (UniProt O60784),-0.077 (inactive)
26,TRAM1 (UniProt Q15629),-0.167 (inactive)
27,TMEM41A (UniProt Q96HV5),0.01 (inactive)
28,TUBA4A (UniProt C9JJQ8),-0.081 (inactive)
29,WARS1 (UniProt G3V277),-0.075 (inactive)

# Compound: CC1=C(SC2=C1C(=N[C@H](C3=NN=C(N32)C)CC(=O)N)C4=CC=C(C=C4)Cl)C
# Experiment: as above
# Outline: as §1
row,Target,log2 fold change
1,UBE3B (UniProt Q7Z3V4),-0.147 (inactive)
2,TRIQK (UniProt Q629K1),0.028 (inactive)
3,TRAPPC6B (UniProt Q86SZ2),0.061 (inactive)
4,VPS50 (UniProt Q96JG6),0.055 (inactive)
5,ULBP1 (UniProt Q9BZM6),0.014 (inactive)
6,VPS18 (UniProt Q9P253),-0.052 (inactive)
7,XRCC1 (UniProt P18887),0.091 (inactive)
8,TOM1L2 (UniProt Q6ZVM7),0.138 (inactive)
9,UPF3B (UniProt Q9BZI7),-0.211 (inactive)
10,TTC33 (UniProt Q6PID6),0.018 (inactive)
11,TSC2 (UniProt P49815),0.099 (inactive)
12,VDAC1 (UniProt C9JI87),-0.004 (inactive)
13,TSG101 (UniProt Q99816),0.032 (inactive)
14,TTC38 (UniProt Q5R3I4),0.049 (inactive)
15,TMEM192 (UniProt Q8IY95),-0.03 (inactive)
16,TRMT2A (UniProt Q8IZ69),-0.042 (inactive)
17,TP53BP1 isoform 2 (UniProt Q12888),-0.016 (inactive)
18,UBAP1 isoform 4 (UniProt Q9NZ09),0.005 (inactive)
19,TMEM179B (UniProt Q7Z7N9),0.081 (inactive)
20,TTI1 (UniProt O43156),0.136 (inactive)
21,TMEM104 (UniProt Q8NE00),0.001 (inactive)
22,TMEM268 isoform 3 (UniProt Q5VZI3),0 (inactive)
23,VTI1A (UniProt Q96AJ9),0.009 (inactive)
24,TRAM1 (UniProt Q15629),-0.024 (inactive)
25,TRIM5 (UniProt Q9C035),0.021 (inactive)
26,TVP23C (UniProt Q96ET8),0.048 (inactive)
27,TUBA4A (UniProt C9JJQ8),0.036 (inactive)

# Compound: CC1=C2C(=CC=C1)N=C(N(C2=O)C3=CC=CC=C3C)CN4C=NC5=C(N=CN=C54)N
# Experiment: as above
# Outline: as §1
row,Target,log2 fold change
1,TRAPPC6B (UniProt Q86SZ2),0.048 (inactive)
2,VPS50 (UniProt Q96JG6),0.022 (inactive)
3,ULBP1 (UniProt Q9BZM6),-0.001 (inactive)
4,VPS18 (UniProt Q9P253),-0.03 (inactive)
5,TOM1L2 (UniProt Q6ZVM7),0.101 (inactive)
6,UPF3B (UniProt Q9BZI7),-0.161 (inactive)
7,TTC33 (UniProt Q6PID6),0.073 (inactive)
8,TXNRD1 isoform 7 (UniProt Q16881),0.138 (inactive)
9,TSG101 (UniProt Q99816),0.074 (inactive)
10,TTC38 (UniProt Q5R3I4),0.032 (inactive)
11,TMEM192 (UniProt Q8IY95),0.018 (inactive)
12,TRMT2A (UniProt Q8IZ69),-0.026 (inactive)
13,"WDR46, A0A0G2JJL1",-0.546 (inactive)
14,TP53BP1 isoform 2 (UniProt Q12888),0.025 (inactive)
15,UBAP1 isoform 4 (UniProt Q9NZ09),0.129 (inactive)
16,TTI1 (UniProt O43156),0.022 (inactive)
17,U2AF1L5 (UniProt P0DN76),-0.075 (inactive)
18,TTC26,0.02 (inactive)
19,VTI1A (UniProt Q96AJ9),0.091 (inactive)
20,TRAM1 (UniProt Q15629),-0.008 (inactive)
21,TMEM41A (UniProt Q96HV5),0.06 (inactive)
22,TRIM5 (UniProt Q9C035),0.023 (inactive)
23,TVP23C (UniProt Q96ET8),0.041 (inactive)
24,TUBA4A (UniProt C9JJQ8),0 (inactive)
25,WARS1 (UniProt G3V277),0.283 (inactive)
